# Structures can show the parent of a compound that is named as a salt.
# How the values were obtained:
# Conditions in all cases: treatment time: 24 h
# A549-ACTB-RAB5A [1] = experiment: lowest phenotypically active concentration; higher = less potent
# Outline: (§1)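 Fifteen gene-edited A549, HepG2 and WPMY1 reporter lines (BFP segmentation plus GFP and RFP/FusionRed markers) were treated at 0.3, 1, 3 or 9 µM for 24 h, four wells each, then imaged live. Live-cell features per well were normalised to DMSO control wells. Deviation required ≥3 of 4 wells beyond the 95th percentile of DMSO Euclidean distances, and reproducibility required median replicate Pearson correlation above the 95th percentile of non-replicates. Phenotypic activity needed both criteria.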
# A549-CANX-COX4 [2] = experiment: as above
# Outline: as §1
# A549-GM130-SQSTM1 [3] = experiment: as above
# Outline: as §1
# A549-ACTB-RAB5A [4] = experiment: phenotypically active (imaging signature differs from DMSO and reproducible) at any of 0.3-9 uM (binary (1 = active, 0 = inactive)); higher = active
# Outline: as §1
# A549-CANX-COX4 [5] = experiment: as above
# Outline: as §1
# A549-GM130-SQSTM1 [6] = experiment: as above
# Outline: as §1
# A549-TP53BP1-CLTA = experiment: as above
# Outline: as §1
# A549-TUBA1B-RELA = experiment: as above
# Outline: as §1
# HepG2-ACTB-RAB5A = experiment: as above
# Outline: as §1
# HepG2-CANX-COX4 = experiment: as above
# Outline: as §1
# HepG2-GM130-SQSTM1 [7] = experiment: as above
# Outline: as §1
# HepG2-TP53BP1-CLTA = experiment: as above
# Outline: as §1
# HepG2-TUBA1B-RELA = experiment: as above
# Outline: as §1
# WPMY1-ACTB-RAB5A = experiment: as above
# Outline: as §1
# WPMY1-CANX-COX4 = experiment: as above
# Outline: as §1
# WPMY1-GM130-SQSTM1 [8] = experiment: as above
# Outline: as §1
# WPMY1-TP53BP1-CLTA = experiment: as above
# Outline: as §1
# WPMY1-TUBA1B-RELA = experiment: as above
# Outline: as §1
# HepG2-GM130-SQSTM1 [9] = experiment: lowest phenotypically active concentration; higher = less potent
# Outline: as §1
# WPMY1-GM130-SQSTM1 [10] = experiment: as above
# Outline: as §1
SMILES,lowest phenotypically active concentration (A549-ACTB-RAB5A [1]) [µM],lowest phenotypically active concentration (A549-CANX-COX4 [2]) [µM],lowest phenotypically active concentration (A549-GM130-SQSTM1 [3]) [µM],phenotypically active (A549-ACTB-RAB5A [4]),phenotypically active (A549-CANX-COX4 [5]),phenotypically active (A549-GM130-SQSTM1 [6]),phenotypically active (A549-TP53BP1-CLTA),phenotypically active (A549-TUBA1B-RELA),phenotypically active (HepG2-ACTB-RAB5A),phenotypically active (HepG2-CANX-COX4),phenotypically active (HepG2-GM130-SQSTM1 [7]),phenotypically active (HepG2-TP53BP1-CLTA),phenotypically active (HepG2-TUBA1B-RELA),phenotypically active (WPMY1-ACTB-RAB5A),phenotypically active (WPMY1-CANX-COX4),phenotypically active (WPMY1-GM130-SQSTM1 [8]),phenotypically active (WPMY1-TP53BP1-CLTA),phenotypically active (WPMY1-TUBA1B-RELA),lowest phenotypically active concentration (HepG2-GM130-SQSTM1 [9]) [µM],lowest phenotypically active concentration (WPMY1-GM130-SQSTM1 [10]) [µM]
COC[C@H]1OC(=O)c2coc3c2[C@@]1(C)C1=C(C3=O)[C@@H]2CCC(=O)[C@@]2(C)C[C@H]1OC(C)=O [wortmannin],1,9,3,1 (active),1 (active),1 (active),1 (active),1 (active),0 (inactive),0 (inactive),0 (inactive),0 (inactive),0 (inactive),0 (inactive),0 (inactive),0 (inactive),0 (inactive),0 (inactive),–,–
COc1cc2c(cc1OC)[C@@]13CCN4CC5=CCO[C@H]6CC(=O)N2[C@H]1[C@H]6[C@H]5C[C@H]43 [Brucine],–,–,–,0 (inactive),0 (inactive),0 (inactive),0 (inactive),0 (inactive),0 (inactive),0 (inactive),0 (inactive),0 (inactive),0 (inactive),0 (inactive),0 (inactive),0 (inactive),0 (inactive),0 (inactive),–,–
CCCCCC[C@H]1C(=O)O[C@H](C)[C@H](NC(=O)c2cccc(NC=O)c2O)C(=O)O[C@@H](C)[C@@H]1OC(=O)CC(C)C [antimycin a],≤ 0.3,≤ 0.3,≤ 0.3,1 (active),1 (active),1 (active),1 (active),1 (active),1 (active),1 (active),1 (active),1 (active),1 (active),1 (active),1 (active),1 (active),1 (active),1 (active),≤ 0.3,1
C/C=C(/C)C(=O)O[C@H]1C(C)=C2[C@H]([C@@H]1OC(=O)CCCCCCC)[C@@](C)(OC(C)=O)C[C@H](OC(=O)CCC)[C@@]1(O)[C@H]2OC(=O)[C@@]1(C)O [Thapsigargin],≤ 0.3,≤ 0.3,≤ 0.3,1 (active),1 (active),1 (active),1 (active),1 (active),1 (active),1 (active),1 (active),1 (active),1 (active),1 (active),1 (active),1 (active),1 (active),1 (active),≤ 0.3,≤ 0.3
C[C@]12C/C(=C\O)C(=O)C[C@@H]1CC[C@@H]1[C@@H]2CC[C@@]2(C)[C@H]1CC[C@]2(C)O [oxymetholone],9,–,–,1 (active),0 (inactive),0 (inactive),0 (inactive),0 (inactive),0 (inactive),0 (inactive),0 (inactive),0 (inactive),0 (inactive),0 (inactive),0 (inactive),0 (inactive),0 (inactive),0 (inactive),–,–
Fc1ccccc1C1=NCC(=S)N(CC(F)(F)F)c2ccc(Cl)cc21 [quazepam],–,–,–,0 (inactive),0 (inactive),0 (inactive),0 (inactive),0 (inactive),0 (inactive),0 (inactive),0 (inactive),0 (inactive),0 (inactive),0 (inactive),0 (inactive),0 (inactive),0 (inactive),0 (inactive),–,–
CO[C@H](C)[C@](O)(C(=O)OCC1=CCN2CC[C@H](O)[C@@H]12)C(C)C [Heliotrine],–,–,–,0 (inactive),0 (inactive),0 (inactive),0 (inactive),0 (inactive),0 (inactive),0 (inactive),0 (inactive),0 (inactive),0 (inactive),0 (inactive),0 (inactive),0 (inactive),0 (inactive),0 (inactive),–,–
O=C1C[C@@H]2OCC=C3CN4CC[C@]56c7ccccc7N1[C@H]5[C@H]2[C@H]3C[C@H]46 [Strychnine],9,–,–,1 (active),0 (inactive),0 (inactive),0 (inactive),0 (inactive),0 (inactive),0 (inactive),0 (inactive),0 (inactive),0 (inactive),0 (inactive),0 (inactive),0 (inactive),0 (inactive),0 (inactive),–,–
CC(C)NCC(O)c1ccc(N)c(C#N)c1 (stereo not given) [Cimaterol],–,–,–,0 (inactive),0 (inactive),0 (inactive),0 (inactive),0 (inactive),0 (inactive),0 (inactive),0 (inactive),0 (inactive),0 (inactive),0 (inactive),0 (inactive),0 (inactive),0 (inactive),0 (inactive),–,–
"CNC(=O)Oc1ccc2c(c1)[C@]1(C)CCN(C)[C@@H]1N2C [Eserine sulfate, physostigmine sulfate]",–,–,–,0 (inactive),0 (inactive),0 (inactive),0 (inactive),0 (inactive),0 (inactive),0 (inactive),0 (inactive),0 (inactive),0 (inactive),0 (inactive),0 (inactive),0 (inactive),0 (inactive),0 (inactive),–,–
C[C@]12CC[C@H](O)C[C@H]1CC[C@@H]1[C@@H]2C[C@@H](O)[C@]2(C)[C@@H](C3=CC(=O)OC3)CC[C@]12O [Digoxigenin],≤ 0.3,1,≤ 0.3,1 (active),1 (active),1 (active),1 (active),1 (active),1 (active),1 (active),1 (active),1 (active),1 (active),1 (active),1 (active),1 (active),1 (active),1 (active),3,3
COc1c2c(cc3c1OCO3)CC[N+](C)=C2 [Cotarnine chloride],–,–,–,0 (inactive),0 (inactive),0 (inactive),0 (inactive),0 (inactive),0 (inactive),0 (inactive),0 (inactive),0 (inactive),0 (inactive),0 (inactive),0 (inactive),0 (inactive),0 (inactive),0 (inactive),–,–
COc1ccc(CCN2CCC(Nc3nc4ccccc4n3Cc3ccc(F)cc3)CC2)cc1 [astemizole],1,9,≤ 0.3,1 (active),1 (active),1 (active),1 (active),1 (active),1 (active),1 (active),1 (active),1 (active),1 (active),1 (active),1 (active),1 (active),1 (active),1 (active),3,3
O=C1CN=C(c2ccccc2)c2cc(Cl)ccc2N1CC(F)(F)F [halazepam],–,–,–,0 (inactive),0 (inactive),0 (inactive),0 (inactive),0 (inactive),0 (inactive),0 (inactive),0 (inactive),0 (inactive),0 (inactive),0 (inactive),0 (inactive),0 (inactive),0 (inactive),0 (inactive),–,–
C[C@]12COC(=O)C[C@@H]1CC[C@@H]1[C@@H]2CC[C@@]2(C)[C@H]1CC[C@]2(C)O [oxandrolone],–,–,–,0 (inactive),0 (inactive),0 (inactive),0 (inactive),0 (inactive),0 (inactive),0 (inactive),0 (inactive),0 (inactive),0 (inactive),0 (inactive),0 (inactive),0 (inactive),0 (inactive),0 (inactive),–,–
CC(C)(C)c1cc(C=C(C#N)C#N)cc(C(C)(C)C)c1O [Malonoben],1,1,≤ 0.3,1 (active),1 (active),1 (active),1 (active),1 (active),1 (active),1 (active),1 (active),1 (active),1 (active),1 (active),1 (active),1 (active),1 (active),1 (active),1,1
Cc1sc2c(c1C)C(c1ccc(Cl)cc1)=N[C@@H](CC(N)=O)c1nnc(C)n1-2,≤ 0.3,≤ 0.3,≤ 0.3,1 (active),1 (active),1 (active),1 (active),1 (active),1 (active),1 (active),1 (active),1 (active),1 (active),1 (active),1 (active),1 (active),1 (active),1 (active),≤ 0.3,≤ 0.3
C[C@H]1O[C@@H](O[C@H]2[C@@H](O)C[C@H](O[C@H]3[C@@H](O)C[C@H](O[C@H]4CC[C@@]5(C)[C@H](CC[C@@H]6[C@@H]5CC[C@]5(C)[C@@H](C7=CC(=O)OC7)[C@@H](O)C[C@]65O)C4)O[C@@H]3C)O[C@@H]2C)C[C@H](O)[C@@H]1O [Gitoxin],≤ 0.3,≤ 0.3,≤ 0.3,1 (active),1 (active),1 (active),1 (active),1 (active),1 (active),1 (active),1 (active),1 (active),1 (active),1 (active),1 (active),1 (active),1 (active),1 (active),1,1
C=C1[C@@H](C)[C@H]2[C@H](Cc3ccccc3)NC(=O)[C@]23OC(=O)C=C[C@H](O)CCC[C@@H](C)CC=C[C@H]3[C@@H]1O [Cytochalasin B],≤ 0.3,1,1,1 (active),1 (active),1 (active),1 (active),1 (active),1 (active),1 (active),1 (active),1 (active),1 (active),1 (active),1 (active),1 (active),1 (active),1 (active),1,3

# Source: the supplement of paper PMC7411054
